According to PubChem BioAssay (EPA / NIEHS):
Calls of active or inactive are those of the source. The calls were made as follows: active = hit-call score of the fitted dose curve at least 0.9, where 1 is the maximum; inactive = score below 0.9.

Legend:
[1] = ATG_E_Box_CIS: Attagene CIS-FACTORIAL HepG2 Assay for human Enhancer Box (E-box) (AID 2282936); settings: HepG2 E-box cis-reporter transcription, actives raise or lower the signal
Method in brief: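 E-box-driven reporter transcripts measured in transiently transfected HepG2 after 24 h exposure: RNA reverse-transcribed, PCR-amplified, fluorescently labelled, digested and resolved by capillary electrophoresis. Gain or loss relative to DMSO.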

[2] = ATG_M_61_CIS: Attagene CIS-FACTORIAL HepG2 Assay for M61 Transcription Factor (Internal Marker) (AID 2282937); settings: HepG2 Attagene CIS-FACTORIAL M61 internal marker reporter; actives raise or lower the signal
Method in brief: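 Background-control endpoint: HepG2 cells with cis-regulated reporter constructs, 24 h exposure, reporter mRNA detected via fluorescent primer extension and capillary electrophoresis; values from bidirectional fitting with DMSO baseline.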

[3] = ATG_EGR_CIS: Attagene CIS-FACTORIAL HepG2 Assay for human Early Growth Response 1 (EGR1) (AID 2282938); settings: HepG2 Attagene CIS-FACTORIAL EGR reporter mRNA; actives raise or lower the signal
Method in brief: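 Endpoint derived by bidirectional fitting versus DMSO vehicle. Method: cis-promoter reporter units transfected into HepG2, 24 h dosing, RNA isolation, RT-PCR with 6-FAM primer extension and HpaI digestion, then capillary electrophoresis fluorescence detection.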

[4] = ATG_M_19_CIS: Attagene CIS-FACTORIAL HepG2 Assay for M19 Transcription Factor (Internal Marker) (AID 2282939); settings: HepG2 Attagene CIS-FACTORIAL M19 internal marker reporter; actives raise or lower the signal
Method in brief: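 HepG2 cells transiently transfected with cis-regulated multiplexed reporter units, dosed 24 h. Reporter mRNA quantified by RT-PCR and capillary electrophoresis; internal background marker fitted bidirectionally versus DMSO.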

[5] = ATG_ERE_CIS: Attagene CIS-FACTORIAL HepG2 Assay for Estrogen Response Element (ERE) (AID 2282940); settings: HepG2 ERE cis-reporter, Attagene RNA transcript; actives raise or lower the signal
Method in brief: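 HepG2 cells transiently transfected with multiplexed cis-element reporter units, measuring endogenous transcription factor activity; ERE reporter mRNA quantified after 24 h exposure by RT-PCR, fluorescent labelling, HpaI digestion and capillary electrophoresis. Bidirectional change versus DMSO.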

[6] = ATG_Ets_CIS: Attagene CIS-FACTORIAL HepG2 Assay for human Erythroblast Transformation Specific (ETS) (AID 2282941); settings: HepG2 ETS cis-reporter transcription, actives raise or lower the signal
Method in brief: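 RT-PCR/capillary electrophoresis fluorescence read-out of reporter mRNA; HepG2 transient multi-reporter transfection; 24 h compound exposure; gain or loss of signal fitted bidirectionally relative to DMSO.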

[7] = molecular target: Hepatocyte nuclear factor 3-beta (Homo sapiens) (UniProt Q9Y261); assay: ATG_FoxA2_CIS: Attagene CIS-FACTORIAL HepG2 Assay for human Forkhead box A2 (FOXA2) (AID 2282942); settings: HepG2 cis-reporter transcription factor activity, 24 h; actives raise or lower the signal
Chain of Hepatocyte nuclear factor 3-beta (Homo sapiens) (Q9Y261 whole entry, looked up): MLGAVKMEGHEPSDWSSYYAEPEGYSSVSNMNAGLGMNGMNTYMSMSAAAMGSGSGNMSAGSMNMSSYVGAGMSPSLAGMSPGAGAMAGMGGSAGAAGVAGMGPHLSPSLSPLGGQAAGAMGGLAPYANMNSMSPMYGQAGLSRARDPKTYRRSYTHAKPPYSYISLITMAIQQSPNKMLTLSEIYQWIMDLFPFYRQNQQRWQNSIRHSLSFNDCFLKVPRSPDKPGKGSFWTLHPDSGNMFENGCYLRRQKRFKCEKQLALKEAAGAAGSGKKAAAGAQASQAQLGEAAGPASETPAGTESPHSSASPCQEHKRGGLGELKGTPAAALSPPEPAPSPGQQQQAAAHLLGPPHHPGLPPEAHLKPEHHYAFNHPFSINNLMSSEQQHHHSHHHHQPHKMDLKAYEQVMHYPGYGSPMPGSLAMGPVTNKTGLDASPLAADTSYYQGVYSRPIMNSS
Method in brief: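 Measured: reporter mRNA induction or loss in HepG2 transiently carrying multiple cis-regulated reporter units, 24 h after dosing. Quantified by RT-PCR plus capillary electrophoresis, normalised to DMSO.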

[8] = ATG_FoxO_CIS: Attagene CIS-FACTORIAL HepG2 Assay for human Forkhead box O (FoxO) (AID 2282943); settings: HepG2 Attagene cis-reporter, FoxO element, mRNA; actives raise or lower the signal
Method in brief: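 Human hepatoma HepG2 cells carry transiently introduced reporter transcription units controlled by cis promoter elements. Chemical treatment lasted 24 h, and mRNA signal was compared with DMSO.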

[9] = ATG_GATA_CIS: Attagene CIS-FACTORIAL HepG2 Assay for human GATA Binding Protein (AID 2282944); settings: HepG2 GATA cis-element reporter, Attagene multiplex mRNA; actives raise or lower the signal
Method in brief: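 HepG2 cells transiently transfected with multiplexed cis-element reporter units measure endogenous GATA activity; after 24 h compound exposure, reporter mRNA quantified by RT-PCR and capillary electrophoresis. Changes fitted in both directions vs DMSO.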

[10] = ATG_GLI_CIS: Attagene CIS-FACTORIAL HepG2 Assay for human Zinc Finger Protein GLI1 (AID 2282945); settings: HepG2, Attagene cis-factorial reporter mRNA, GLI element; actives raise or lower the signal
Method in brief: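 Bidirectional curve fits relative to DMSO, using reporter mRNA levels from RT-PCR plus capillary electrophoresis. Cells were HepG2 transiently carrying cis-regulated reporter constructs, harvested 24 h after dosing.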

[11] = ATG_GRE_CIS: Attagene CIS-FACTORIAL HepG2 Assay for human Glucocorticoid Response Elements (GRE) (AID 2282947); settings: HepG2 GRE cis-reporter, Attagene multiplex mRNA; actives raise or lower the signal
Method in brief: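 Reporter transcripts read by RT-PCR with capillary electrophoresis fluorescence after a 24 h chemical exposure of HepG2 cells transiently transfected with multiple cis-element reporter units. Gain or loss fitted against DMSO.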

[12] = ATG_ISRE_CIS: Attagene CIS-FACTORIAL HepG2 Assay for human Interferon Regulatory Factor 1 (IRF1) binding to an Interferon-Stimulated Response Element (ISRE) (AID 2282948); settings: HepG2 ISRE cis-reporter (Attagene), mRNA transcription readout; actives raise or lower the signal
Method in brief: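 Read-out: fluorescent RT-PCR products resolved by capillary electrophoresis, reporting endogenous transcription factor activity via ISRE-driven reporter mRNA in transfected HepG2 cells dosed for 24 h; gain or loss fitted relative to DMSO.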

[13] = ATG_M_32_CIS: Attagene CIS-FACTORIAL HepG2 Assay for M32 Transcription Factor (Internal Marker) (AID 2282949); settings: HepG2 Attagene cis-factorial M32 reporter, mRNA; actives raise or lower the signal;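 also: background control marker of the multiplexed CIS panel rather than a real target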
Method in brief: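 HepG2 human liver cells transiently transfected with cis-promoter-driven multiple reporter transcription units, dosed 24 h. Reporter mRNA quantified by RT-PCR, FAM-labelled primer extension, HpaI digest and capillary electrophoresis; bidirectional fit versus DMSO baseline.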

[14] = ATG_M_06_CIS: Attagene CIS-FACTORIAL HepG2 Assay for M06 Transcription Factor (Internal Marker) (AID 2282950); settings: HepG2 Attagene CIS-FACTORIAL M06 internal marker reporter; actives raise or lower the signal
Method in brief: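 Internal background marker within multiplexed cis-reporter HepG2 system. Cells transiently transfected, dosed 24 h; reporter mRNA measured by RT-PCR, HpaI digestion and capillary electrophoresis. Bidirectional fit relative to DMSO.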

[15] = molecular target: Hypoxia-inducible factor 1-alpha (Homo sapiens) (UniProt Q16665); assay: ATG_HIF1a_CIS: Attagene CIS-FACTORIAL HepG2 Assay for human Hypoxia Inducible Factor 1 (HIF1A) (AID 2282951); settings: HepG2 Attagene cis-factorial HIF1a reporter transcription; actives raise or lower the signal
Chain of Hypoxia-inducible factor 1-alpha (Homo sapiens) (Q16665 whole entry, looked up): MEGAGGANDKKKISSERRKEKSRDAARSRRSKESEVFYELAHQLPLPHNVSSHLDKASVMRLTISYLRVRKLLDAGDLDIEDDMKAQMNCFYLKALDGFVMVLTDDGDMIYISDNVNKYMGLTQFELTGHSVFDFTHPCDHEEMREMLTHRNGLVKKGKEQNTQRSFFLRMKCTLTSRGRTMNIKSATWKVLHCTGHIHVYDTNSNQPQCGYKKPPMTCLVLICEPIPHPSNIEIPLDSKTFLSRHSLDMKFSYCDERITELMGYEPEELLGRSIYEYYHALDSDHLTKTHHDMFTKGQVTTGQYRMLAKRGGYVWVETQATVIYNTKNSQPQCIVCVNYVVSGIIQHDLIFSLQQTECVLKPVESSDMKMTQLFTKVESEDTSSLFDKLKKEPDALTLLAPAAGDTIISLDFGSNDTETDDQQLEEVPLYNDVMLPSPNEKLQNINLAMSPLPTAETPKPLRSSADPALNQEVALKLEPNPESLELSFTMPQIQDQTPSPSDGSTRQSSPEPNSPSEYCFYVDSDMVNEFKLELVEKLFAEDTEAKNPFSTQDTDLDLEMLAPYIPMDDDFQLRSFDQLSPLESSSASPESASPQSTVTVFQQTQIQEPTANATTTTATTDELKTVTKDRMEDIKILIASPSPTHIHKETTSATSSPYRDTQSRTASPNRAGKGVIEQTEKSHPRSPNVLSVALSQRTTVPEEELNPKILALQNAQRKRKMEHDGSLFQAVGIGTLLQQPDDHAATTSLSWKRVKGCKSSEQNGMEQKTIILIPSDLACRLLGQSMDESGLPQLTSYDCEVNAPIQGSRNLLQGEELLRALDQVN
Method in brief: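 Dosed 24 h, transfected HepG2 cells yielded total RNA whose reporter transcripts were RT-PCR-amplified and sized by capillary electrophoresis using fluorescent labelling; DMSO defined baseline, with gain and loss of signal both fitted.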

[16] = molecular target: Hepatocyte nuclear factor 6 (Homo sapiens) (UniProt Q9UBC0); assay: ATG_HNF6_CIS: Attagene CIS-FACTORIAL HepG2 Assay for human Hepatocyte Nuclear Factor 6 (HNF6) (AID 2282952); settings: HepG2 Attagene cis-factorial HNF6 reporter transcription; actives raise or lower the signal
Chain of Hepatocyte nuclear factor 6 (Homo sapiens) (Q9UBC0 whole entry, looked up, the tested form may be a part): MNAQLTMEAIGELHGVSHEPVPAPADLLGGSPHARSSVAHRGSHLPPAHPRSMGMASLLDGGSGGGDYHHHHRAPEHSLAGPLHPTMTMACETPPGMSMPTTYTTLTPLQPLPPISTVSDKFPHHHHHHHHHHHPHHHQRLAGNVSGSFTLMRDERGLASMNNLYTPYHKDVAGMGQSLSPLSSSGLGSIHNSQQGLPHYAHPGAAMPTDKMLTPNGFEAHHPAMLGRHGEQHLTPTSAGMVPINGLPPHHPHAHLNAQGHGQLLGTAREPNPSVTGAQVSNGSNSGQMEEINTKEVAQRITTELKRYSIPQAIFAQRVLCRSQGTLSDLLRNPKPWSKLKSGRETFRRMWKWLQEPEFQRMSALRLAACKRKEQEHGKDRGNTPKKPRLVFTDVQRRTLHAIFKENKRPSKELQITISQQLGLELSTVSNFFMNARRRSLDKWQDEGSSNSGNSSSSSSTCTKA
Method in brief: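 Using cis-element reporters in HepG2 liver cells, the assay tracks endogenous factor-driven transcription 24 h post-dosing. Signal comes from 6-FAM-labelled, HpaI-digested RT-PCR fragments, with gain or loss scored against DMSO.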

[17] = molecular target: Heat shock factor protein 1 (Homo sapiens) (UniProt Q00613); assay: ATG_HSE_CIS: Attagene CIS-FACTORIAL HepG2 Assay for human Heat Shock Transcription Factor 1 (HSE) (AID 2282953); settings: HepG2 HSE cis-reporter, Attagene RNA transcription; actives raise or lower the signal
Chain of Heat shock factor protein 1 (Homo sapiens) (Q00613 whole entry, looked up): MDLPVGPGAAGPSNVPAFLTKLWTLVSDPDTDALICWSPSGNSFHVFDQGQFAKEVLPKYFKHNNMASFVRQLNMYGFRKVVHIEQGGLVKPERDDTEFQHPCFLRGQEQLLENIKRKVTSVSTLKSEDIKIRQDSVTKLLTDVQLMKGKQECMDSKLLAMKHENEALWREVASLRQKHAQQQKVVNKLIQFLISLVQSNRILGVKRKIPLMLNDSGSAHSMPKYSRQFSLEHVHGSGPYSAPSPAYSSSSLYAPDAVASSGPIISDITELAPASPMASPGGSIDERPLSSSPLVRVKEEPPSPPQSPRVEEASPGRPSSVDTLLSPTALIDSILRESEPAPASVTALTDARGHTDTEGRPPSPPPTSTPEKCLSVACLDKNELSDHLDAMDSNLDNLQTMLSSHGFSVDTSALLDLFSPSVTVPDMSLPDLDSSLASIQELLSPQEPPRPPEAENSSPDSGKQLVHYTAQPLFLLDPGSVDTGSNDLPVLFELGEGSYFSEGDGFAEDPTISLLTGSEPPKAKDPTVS
Method in brief: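 HepG2 cells transfected with cis-promoter reporter units sensing endogenous transcription factor activity; reporter mRNA quantified 24 h post-dose by RT-PCR and capillary electrophoresis of 6-FAM-labelled products. Bidirectional fitting against DMSO.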

[18] = ATG_PBREM_CIS: Attagene CIS-FACTORIAL HepG2 Assay for human Phenobarbital-responsive Enhancer Module (PBREM) (AID 2282955); settings: HepG2 PBREM cis-reporter, Attagene multiplexed transcription; actives raise or lower the signal
Method in brief: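 Transfected liver-derived HepG2 cells exposed 24 h; PBREM reporter transcript quantified via RT-PCR and capillary electrophoresis, with activity in either direction referenced to DMSO.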

[19] = molecular target: Bile acid receptor (Homo sapiens) (UniProt Q96RI1); assay: ATG_IR1_CIS: Attagene CIS-FACTORIAL HepG2 Assay for human Nuclear Receptor Subfamily 1 Group H Member 4 (NR1H4), IR1 submotif (AID 2282946); settings: IR1 reporter transcription, actives raise or lower the signal
Chain of Bile acid receptor (Homo sapiens) (Q96RI1 whole entry, looked up): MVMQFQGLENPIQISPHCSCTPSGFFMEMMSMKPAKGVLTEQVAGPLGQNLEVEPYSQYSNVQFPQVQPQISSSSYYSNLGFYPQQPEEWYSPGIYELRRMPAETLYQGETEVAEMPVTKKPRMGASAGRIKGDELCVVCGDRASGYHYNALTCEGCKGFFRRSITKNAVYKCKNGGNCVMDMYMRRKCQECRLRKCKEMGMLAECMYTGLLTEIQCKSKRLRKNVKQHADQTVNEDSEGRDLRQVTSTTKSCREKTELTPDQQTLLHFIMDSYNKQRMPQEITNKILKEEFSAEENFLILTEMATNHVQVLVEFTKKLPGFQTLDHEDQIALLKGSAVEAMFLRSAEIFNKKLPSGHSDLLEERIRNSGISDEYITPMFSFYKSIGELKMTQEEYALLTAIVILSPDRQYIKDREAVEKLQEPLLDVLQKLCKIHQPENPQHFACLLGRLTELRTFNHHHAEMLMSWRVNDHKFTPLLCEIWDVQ
Method in brief: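 HepG2 cells transiently transfected with multiplexed cis-element reporter units read endogenous transcription factor activity. After 24 h compound exposure, reporter mRNA was quantified by RT-PCR, fluorescent labelling, HpaI digestion and capillary electrophoresis; bidirectional fitting versus DMSO baseline.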

[20] = ATG_MRE_CIS: Attagene CIS-FACTORIAL HepG2 Assay for human Metal Responsive Element (MRE) (AID 2282954); settings: HepG2 MRE cis-reporter transcription, Attagene multiplex; actives raise or lower the signal
Method in brief: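 Endogenous MRE-dependent transcription read as reporter mRNA in transiently transfected human HepG2 cells at 24 h. RNA reverse-transcribed, PCR-amplified, labelled and resolved by capillary electrophoresis; gain or loss relative to DMSO.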

Measured: AC50

CC/C(=C\C(=N/O)C(N)=O)C(C)[N+](=O)[O-] (configuration not stated)
not listed: [19] | [20]
inactive: all other assays above

CCOC(=O)c1ccc(C2CCC(NC[C@H](O)COc3ccc(O)c(NS(C)(=O)=O)c3)CC2)cc1 (some centres not stated)
active: [3] 56.8 µM | [8] 53.5 µM | [9] 48.8 µM | [10] 59.6 µM | [19] 53.2 µM | [11] 53.8 µM | [12] 51.5 µM | [15] 7.81 µM | [17] 61.8 µM | [20] 55 µM | [18] 53.4 µM
inactive: [1] | [2] | [4] | [6] | [7] | [13] | [14] | [16]

O=c1[nH]c2ccc(S(=O)CCN3CCC(Cc4ccc(F)cc4)CC3)cc2o1 (configuration not stated)
active: [3] 121 µM
not listed: [19] | [20]
inactive: all other assays above

Fc1ccccc1[C@@H](F)COC1CCC(Nc2ncnc3[nH]ncc23)CC1 (some centres not stated)
active: [1] 177 µM | [3] 5.72 µM | [12] 100 µM | [15] 2.96 µM | [17] 157 µM | [18] 26.2 µM
not listed: [5] | [20]
inactive: all other assays above

CC(C)(O)c1coc(S(=O)(=O)NC(=O)Nc2c3c(cc4c2CCC4)CCC3)c1
not listed: [5]
inactive: all other assays above

CCC(C)(C)C(=O)O[C@H]1C[C@@H](C)C=C2C=C[C@H](C)[C@H](CC[C@@H]3C[C@@H](O)CC(=O)O3)[C@H]21
active: [5] 6.94 µM
not listed: [19] | [20]
inactive: all other assays above

CCCCC(CC)COC(=O)CCCCCCCCC(=O)OCC(CC)CCCC (configuration not stated)
inactive: all assays above

Cc1ccc(N)cc1O
not listed: [19] | [20]
inactive: all other assays above

COC(=O)CC(=O)OC
not listed: [19] | [20]
inactive: all other assays above

Cc1[nH]cnc1C[C@H]1CCc2c(C)c3ccccc3n2C1=O
active: [3] 29.7 µM | [12] 21.9 µM | [15] 20.7 µM | [17] 46.5 µM | [20] 33.9 µM | [18] 15.8 µM
not listed: [5]
inactive: all other assays above

COc1ccc2sc(C(=O)Nc3nnn[nH]3)c(OC(C)C)c2c1
active: [3] 146 µM | [5] 25.7 µM | [19] 67.6 µM | [12] 44.1 µM | [15] 149 µM
not listed: [20]
inactive: all other assays above

CC(C)=CCCC(C)CCO (configuration not stated)
active: [5] 65.7 µM | [15] 178 µM
not listed: [11] | [18] | [19]
inactive: all other assays above

CC[C@H]1CC[C@H](NCc2cc3c(cc2OC)[C@H]2C[C@H]2C(=O)N3C)[C@H](c2ccccc2)N1
active: [3] 71.3 µM | [6] 100 µM | [8] 100 µM | [11] 69 µM | [12] 80.9 µM | [17] 71.5 µM | [20] 114 µM
not listed: [18] | [19]
inactive: all other assays above

CC(C)c1cccc(C(C)C)c1N1C(=O)c2ccc(O)cc2C1=O
active: [3] 66.8 µM | [4] 182 µM | [10] 126 µM | [19] 69.5 µM | [12] 84.7 µM | [16] 124 µM | [17] 68.4 µM | [20] 76.9 µM
not listed: [5] | [18]
inactive: all other assays above
